Assay results taken from the supplement of paper PMC10338343.
± gives the standard deviation.

test system: MILI (PIWIL2) piRISC loaded with L1MC piRNA (26 nt); experiment: pre-steady-state target cleavage rate (min^-1); guide: L1MC piRNA 5'p-UAACUAAAUACUAUGCAAGCUGUAGG; MIWI and MILI are mouse PIWI proteins and EfPiwi is from a freshwater sponge; tags in brackets are library labels; higher = faster piRNA-guided slicing of the target; settings: auxiliary factor: none (no GTSF1)
Summary of the method: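 The pre-steady-state cleavage rate came from a burst-and-steady-state fit to pooled data from three Cleave-'n-Seq trials, in which uncleaved targets were sequenced and normalised to depth and to weakly complementary targets. Each reaction held 0.1 nM transcribed, DNA-blocked target RNA library and 1 nM active affinity-purified piRISC carrying one synthetic guide, with or without 500 nM GTSF1 partner protein, in HEPES–potassium acetate buffer at 33 °C for 0–8 or 0–960 min. k3 was capped at 0.0001 min^-1.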

Sequence	pre-steady-state target cleavage rate
UCCUGGAUGUCGAACCAAAGUAAUUAGUUA	< 0.0001
UCCUGGAUGUCGAUGCAUAGUUAAUAGUUA	0.00272 ± 0.0027
UCCUGGAUGUCGAACGUUAGUAUUUGUUA	< 0.0001
UCCUGGAUGUCGAACGUUAGUAAUUUGUUA	< 0.0001
